Data on 40 molecules can be found in PubChem BioAssay (Tox21).

Results filed as inconclusive are left out. A number with no mark means an inactive call. Active and inactive are the calls of the source. Calls come from the whole dose curve; as a rule, active = well fitted inhibition curve with a large enough effect in the repeat runs; inconclusive = weak or mixed curves; inactive = no such curve, though single readings can be large or run the other way.
% is set by controls: 0 for no effect and ±100 for the full control effect; potency is the fitted concentration of half-maximal effect.

Cytochrome P450 3A4 (Homo sapiens), sequence (P08684 whole entry, looked up): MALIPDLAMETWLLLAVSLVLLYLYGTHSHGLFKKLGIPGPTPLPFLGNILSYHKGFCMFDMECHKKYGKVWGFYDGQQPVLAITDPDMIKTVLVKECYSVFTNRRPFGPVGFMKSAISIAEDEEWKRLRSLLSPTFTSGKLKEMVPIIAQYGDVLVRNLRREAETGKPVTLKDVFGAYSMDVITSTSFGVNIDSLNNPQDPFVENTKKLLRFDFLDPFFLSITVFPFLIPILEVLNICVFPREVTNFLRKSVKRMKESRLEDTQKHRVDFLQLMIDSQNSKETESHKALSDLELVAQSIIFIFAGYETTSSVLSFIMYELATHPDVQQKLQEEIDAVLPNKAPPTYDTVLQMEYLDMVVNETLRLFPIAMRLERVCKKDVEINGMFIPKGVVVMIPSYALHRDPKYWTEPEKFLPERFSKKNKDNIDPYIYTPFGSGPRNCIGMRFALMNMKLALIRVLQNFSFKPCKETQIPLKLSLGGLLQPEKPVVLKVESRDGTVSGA

This assay addresses Cytochrome P450 3A4 (Homo sapiens) (UniProt P08684). Description: Cytochrome P450 Family 3 Subfamily A Member 4 (CYP3A4) small molecule antagonists: luciferase reporter qHTS assay (AID 1671201). Note: nearly all actives have a fitted effect of over 50% in size. The following applies: P450-Glo CYP3A4 enzyme, luciferin luminescence, 1 h; series mostly up to 115 µM; activity change, negative = inhibition: at the top concentration. An excerpt:
National Center for Advancing Translational Sciences [NCATS]
U.S. Environmental Protection Agency [EPA]
National Institutes of Environmental Health Sciences [NIEHS]
National Toxicology Program [NTP]
U.S. Food and Drug Administration [FDA]
Cytochrome P450 (CYP) enzymes are membrane-bound hemeproteins that play a key role in metabolism of drugs and xenobiotics. Evaluation of the effect of chemicals on CYP isozymes is useful to minimize the adverse drug reactions and toxicities in drug development process. Tox21 chemicals were tested for their effect on CYP enzyme activities by using P450-Glo (TM) screening systems (Promega Corporation, Madison, WI). These systems provide a luminescent method containing proluciferin substrates and are converted to luciferin products by CYP isozymes. The luciferin products formed are detected with a luciferin detection reagent, and the amount of light produced is proportional to CYP activity. P450-Glo (TM) CYP3A4 screening system (Catalog. No. V9910) was used to detect the compounds that interfere in CYP3A4 activity. The positive control compound used for CYP3A4 assay is ketoconazole (Sigma-Aldrich, St. Louis, MO).
Tox21 Assay Protocol Summary:
Two ul of enzyme-substrate mix was dispensed into medium binding white/solid 1536-well plates (Greiner Bio-One North America Inc., Monroe, NC) using a BioRaptr Flying Reagent Dispenser (FRD, Beckman Coulter, Brea, CA). Compounds dissolved in DMSO and positive control (ketoconazole) were transferred to the assay plates at 23 nl using a Pintool station (Wako, San Diego, CA). The assay plates were incubated at room temperature for 10 min. Then 2 ul of NADPH regeneration solution was added to each well of the assay plates using an FRD and incubated at room temperature for 1 h. The reaction was stopped by adding 4 ul of detection reagent using an FRD and after 20 min incubation at room temperature the luminescence signal was measured using a ViewLux plate reader (Perkin Elmer, Shelton, CT). Data were expressed as relative luminescence units.
On the technique in general: In a reporter assay the amount or activity of a reporter protein is the signal.
For the molecule `COc1ccc(CCN(C)CCCN2CCc3cc(OC)c(OC)cc3CC2=O)cc1OC`, the “activity change, negative = inhibition” value was -23.3% [at 52.9 µM].
With `CC(C)CC(O)CC(C)C`, the “activity change, negative = inhibition” value was 5.27%.
Same read-out and setting: next, `O=S(=O)(Cl)c1c(Cl)cccc1Cl`: 4.31%.
Regarding `CC1=CC[C@@]23C[C@@H]1C(C)(C)[C@@H]2CC[C@H]3C`, the Potency was 79.6 µM (active).
For the molecule `CCCC(=O)OC(=O)CCC`, the “activity change, negative = inhibition” value was 5.44%.
For the molecule `Cc1ccc2c(c1[N+](=O)[O-])C(=O)c1ccccc1C2=O`, the Potency is 15.6 µM (active).
As to `CCCCCCCCCCCSCC(=O)O`, the “activity change, negative = inhibition” value is 79.6%.
Same read-out and setting: the figure for `O=C1c2ccccc2C(=O)c2c(O)ccc(O)c21` is 12.9%; for `CCCCCCCCCCCCCCCCCC(=O)OCC(CC)CCCC` (stereo not given) it is 4.11%; for `SCCc1cnccn1` it is -18.9%.
Regarding `CCC(CO)(CO)[N+](=O)[O-]`, the “activity change, negative = inhibition” value was 7.78%.
Take `CC(=O)OCC(=O)[C@@]1(OC(C)=O)[C@@H](C)C[C@H]2[C@@H]3C[C@H](F)C4=CC(=O)C=C[C@]4(C)[C@@]3(F)[C@@H](O)C[C@@]21C`: the “activity change, negative = inhibition” value is 300% [at 52.9 µM].
Same read-out and setting: next, `CCCCCCCC(=O)OCCCCCC`: 1.32%; `CCC(Cl)CC(Cl)C(Cl)C(Cl)C(Cl)C(C)Cl` (stereo not given): 36.6% [at 23.6 µM]; `FC(F)(F)C(F)(F)C(F)(F)C(F)(F)CCI`: 5.37% [at 52.9 µM].
Same read-out and setting: the figure for `CC(=O)OC(C)C[N+](C)(C)C` (stereo not given) is 10.8% [at 52.9 µM]; for `O=C(O)CCS` it is 5.26%; for `CCCCCCCCCCCCCCN(C)C` it is -11.1% [at 23.6 µM].
Same read-out and setting: next, `OCC(CO)n1cnc(-c2ccc(F)cc2)c1-c1ccnc(Oc2ccccc2)n1`: -14.1%.
On to `CCN(CC)c1cccc(O)c1`, for which the Potency was 20.4 µM (active).
On to `C=C(C)C(=O)OCCC(F)(F)C(F)(F)C(F)(F)C(F)(F)C(F)(F)C(F)(F)F`, for which the “activity change, negative = inhibition” value is 6.77%.
On the same count and under the same terms, next, `CC(=O)C(C)=O`: 2.47%; `CC(C)C1CCC(C(=O)N[C@H](Cc2ccccc2)C(=O)O)CC1` (stereo not given in full): 26.8% [at 52.9 µM].
For `Nc1ccc(NC(=O)c2ccc(N)cc2)cc1`, the Potency is 5.65 µM (active).
The same measure, in the same setting: the figure for `CC(C)(O)c1coc(S(=O)(=O)NC(=O)Nc2c3c(cc4c2CCC4)CCC3)c1` is 22.4 µM (active).
In the case of `CCCCCCCCCCCCCC(=O)OCC(O)CO` (stereo not given), the “activity change, negative = inhibition” value was -9.43%.
On the same count and under the same terms, next, `CC[C@@H](CO)NCCN[C@@H](CC)CO`: 2.78% [at 52.9 µM].
With `CC1CCC(C(C)CS)CC1S` (stereo not given), the Potency is 31.7 µM (active).
Consider `O=[N+]([O-])c1ccc2ncccc2c1`, for which the “activity change, negative = inhibition” value is -8.63%.
Still for that read-out and setting: next, `CCN(CC)CCOC(=O)C(c1ccccc1)c1ccccc1`: -24.3% [at 52.9 µM]; `CC(=O)OCC(C)C`: 15.2%.
The same measure, in the same setting: the figure for `O=C(O)CCCc1c[nH]c2ccccc12` is 54.5%.
Still for that read-out and setting: the figure for `O=C1NC(=O)c2cccc3cccc1c23` is 35.3%; for `O=C(c1ccccc1)c1ccc(O)cc1` it is 0.431%; for `CCCCCCOC(=O)CCCCC` it is 2.63%.
`CCCCC[C@H](O)/C=C/[C@H]1[C@H](O)CC(=O)[C@@H]1C/C=C\CCCC(=O)O`: the “activity change, negative = inhibition” value is 0% [at 52.9 µM].
Still for that read-out and setting: the figure for `O=C1OC(=O)c2c(Br)c(Br)c(Br)c(Br)c21` is 37.3%; for `C/C(C=O)=C\c1ccccc1` it is 23.5%; for `O=c1[nH][nH]c(=O)c2cc([N+](=O)[O-])ccc12` it is -6.18%.
Turning to `Cc1cn([C@H]2C[C@H](F)[C@@H](CO)O2)c(=O)[nH]c1=O`, the “activity change, negative = inhibition” value is 0.843% [at 52.9 µM].
